In all, about 69,000 compounds went through this assay and about 8,600 (12%) showed an effect of 50% or more. The entries come from a sample that favours strong results as a whole.
The compounds below were run on Plasmodium berghei (assay: Screen against P. berghei liver stage (PbLuc), transformed with Luciferase, at 10uM). Conditions: tested at 10 uM.
Format: functional, HepG2

Row | Structure (SMILES) | INHIBITION [%]
1 | O=C(CC1CCCC1)N1C[C@@H]2CN(Cc3ccoc3)CCO[C@@H]2C1 | 34.6
2 | CS(=O)(=O)NCC1CCCN(C(=O)COCC2CC2)C1 (stereo unspecified) | 48.1
3 | CN(C)c1ccc(-c2cc(C(=O)O)cc(S(=O)(=O)NC3CC3)c2)cc1 | 84.9
4 | O=C(N1CCC(Nc2cccnn2)CC1)C1(c2ccc(F)cc2)CC1 | 30.2
5 | COc1ccccc1NC(=O)NCc1nnc(SC)n1C | 8.125
6 | CNC(=O)[C@@H](c1ccccc1F)N1CCC[C@H]1C(=O)NC1CCOCC1 | -27.5
7 | COc1ccccc1CN(Cc1cccnc1)Cc1c[nH]c(C)n1 | 12
8 | CNc1cccc(C2CCCN(C(C)=O)C2)n1 (stereo unspecified) | -1.58
9 | CN1CCC(c2cncc(C(=O)NCc3ccc(F)cc3)n2)CC1 | -3.02
10 | OC1COCCN(Cc2cc(-c3ccccc3OC(F)(F)F)no2)C1 (stereo unspecified) | -26.1
11 | O=C(c1ccno1)N1CCO[C@@H]2CC(COCc3ccccn3)C[C@H]21 (stereo partly specified) | 8.6
12 | Cc1cccc(CN2CCc3ncnc(Oc4cccnc4)c3CC2)n1 | 18.5
13 | COc1ccc(Cl)cc1C(=O)NCCNc1cnccn1 | -21.8
14 | Cc1nc(N)ncc1C(=O)N1CCCC(CCc2ccc(F)c(F)c2)C1 (stereo unspecified) | 38.5
15 | CSCC(C)(O)CNC(=O)c1ccc(Br)cc1F (stereo unspecified) | -59.2
16 | COc1ccc(-n2ccc(C(=O)NCCN3CCCC(C)C3)n2)cc1 (stereo unspecified) | 62.1
17 | CCOCC1CN(CCOCc2ccccc2)Cc2c1cnn2C (stereo unspecified) | -14.3
18 | c1cncc(NCCNC2CSCCSC2)c1 | 57.5
19 | Cc1ccc(C(=O)NS(=O)(=O)Cc2ccon2)c(C)c1 | 12.8
20 | c1ccc(-c2ncn(CCCN3CCOCC3)c2-c2ccncc2)cc1 | 55.4
21 | CCn1cc(CN2CCC(O)(Cn3ccc4ncccc43)CC2)cn1 | 38.8
22 | CC(C)CCN1Cc2c(C(=O)N3CCCC3)nn(C)c2C1 | 60

Row | Structure (SMILES) | INHIBITION [%]
23 | CNC(=O)CN1CCC(c2nn(C)c(=O)n2-c2ccccc2)CC1 | 53.7
24 | CC(C)OCCCN(CC(=O)N1CCNCC1)C(=O)c1ccc(F)cc1 | 55.7
25 | CCN(CC)C(=O)CSc1sc2c(O)cc(=O)[nH]c2c1C(N)=O | 4.07
26 | CCCc1nnc(NCCCn2nc(C)c(Cl)c2C)o1 | 16.1
27 | CO[C@H]1C[C@@H](O)C12CCN(Cc1nc(C(F)(F)F)no1)CC2 | 41.2
28 | COCCNC(=O)N1CCSC2(CCCCC2)C1 | 52.6
29 | Cc1cc(NC(=O)CN2C(=O)CC(C)(C)c3ccccc32)no1 | 29.7
30 | NC(=O)N1CCCN(CCc2nc(-c3cccc(Cl)c3)no2)CC1 | 2.22
31 | COCCOc1ccnc(-c2noc([C@@H]3CCCN3CC(C)(C)C)n2)c1 | 53.2
32 | COc1ccc(S(=O)(=O)NCC(N)c2ccccc2)c(C)c1 (stereo unspecified) | 24.8
33 | O=C(NC1CCC(O)CC1)c1ccc2nc(-c3ccc(F)cc3)cn2c1 (stereo unspecified) | 35.5
34 | CCn1ncc2c1C(COC)CN(Cc1cnn(C)c1)C2 (stereo unspecified) | 68.8
35 | COCCN1CCC1c1cc(N)nc(C)n1 (stereo unspecified) | 26.7
36 | CNc1nc(CNC(=O)Nc2ccc([S+](C)[O-])c(F)c2)cs1 (stereo unspecified) | 22.955
37 | Cc1ccc(O[C@@H]2C[C@H]3CN(C(=O)Cc4ccccn4)CCN3C2)cc1 | 84.7
38 | O=C1OC2(CCNCC2)CN1CC(=O)N1CCCC1c1ccco1 (stereo unspecified) | 16.8
39 | CCc1ncc(C(=O)N2CCCCC2Cn2cccn2)s1 (stereo unspecified) | 33.6
40 | CC(C)c1nnc(CN2CCN(C(C)c3nc(C4CC4)no3)CC2)o1 (stereo unspecified) | 33.3
41 | Cc1csc(CNC(=O)NC(C)c2ccc3c(c2)OCCO3)n1 (stereo unspecified) | 44.9
42 | CO[C@@H]1CC[C@H]2[C@H]1OCCN2C(=O)c1nn(C)c2ccccc12 | -9.23
43 | COc1cccc(OCC(=O)NS(=O)(=O)c2ccc(Br)s2)c1 | 17.5
44 | Cc1ccc2c(n1)N(CCn1cccn1)CCN(C(=O)CC1CC1)C2 | -1.64

Row | Structure (SMILES) | INHIBITION [%]
45 | Cc1cc(NC(=O)Cn2ncc(Br)c2C)no1 | 15.9
46 | O=C(CCS(=O)(=O)c1ccccc1)NC1CCOC2(CCOCC2)C1 (stereo unspecified) | 12.1
47 | c1ccc(N2CCCC3(COCCN(c4nccs4)C3)C2)nc1 (stereo unspecified) | 68.5
48 | CN(C)c1nccc(N2CCO[C@H]3CN(Cc4ccco4)C[C@H]32)n1 | -23.4
49 | c1cc(OCc2ccc3c(c2)OCCO3)ccc1CNC1CC1 | 25.3
50 | COc1c(C2CCCN2CC(=O)Nc2cc(C)on2)c(C)nn1C (stereo unspecified) | -102
51 | O=C1CCC[C@]2(CN(S(=O)(=O)N3CCOCC3)C[C@H]2c2cccnc2)N1 | 41.5
52 | CCn1ncc2c1C(COC)N(C(=O)Cc1cccs1)CC2 (stereo unspecified) | 25.8
53 | OCCOCc1ncn2c1CN(Cc1cccs1)CCC2 | 21.8
54 | Cc1ccc(C2CCCN2S(=O)(=O)N(C)Cc2cnccn2)o1 (stereo unspecified) | 37.9
55 | COc1ccc(Nc2nc3c(C)nn(C)c3c(=O)n2C)c(C)c1 | 29
56 | Cc1nnc(SCc2cc(=O)n3c4c(sc3n2)CCCC4)[nH]1 | 25.8
57 | CN(Cc1ccsc1)C(=O)Nc1ccc(=O)n(C)c1 | 47.4
58 | COc1ccccc1C(=O)N(C)C1CCN(c2ccccn2)CC1 | 19.5
59 | Cc1cc(NC(=O)CN2CCN(c3nc(C)cs3)C(C)C2)on1 (stereo unspecified) | -1.12
60 | Cn1cncc1CN1C[C@@H]2OCCN(c3ncccn3)[C@@H]2C1 | 63.7
61 | c1cncc(COCC2C[C@@H]3OCCN(Cc4cccnc4)[C@H]3C2)c1 (stereo partly specified) | 23.6
62 | CN1CC(=O)N(c2cccc(F)c2)CC12CCN(Cc1ccncc1)C2 (stereo unspecified) | -17.1
63 | COCCCNc1c(-c2ccc(Cl)cc2)c(=O)c1=O | 60.8
64 | COCC(c1cccc(C(F)(F)F)c1)N(C)C(=O)c1cccnc1 (stereo unspecified) | -34.5
65 | CNc1nc(C2CCCN2C(C)=O)nc2c1CCN(CC1CC1)C2 (stereo unspecified) | -2.42
66 | O=C(C1CCCC1)N1CCC2(CC1)COCCN2CC1CC1 | 39.1

Row | Structure (SMILES) | INHIBITION [%]
67 | Cc1cnc(C(=O)N2CCN3C[C@H](OCc4cccnc4)C[C@H]3C2)cn1 | 52
68 | Cc1cc(C(=O)N[C@H](C)c2onc(-c3cccnc3)c2C(=O)O)c(C)o1 | -30.7
69 | CCC(Nc1cccc(Oc2ccccn2)c1)C(N)=O (stereo unspecified) | 62
70 | Cc1cccc(C(=O)NC(C)CN2CCCC2=O)n1 (stereo unspecified) | 4
71 | O=C(NCC1CC1)C1=NOC2(CCN(Cc3ccc(Cl)c(F)c3)C2)C1 (stereo unspecified) | 38.5
72 | CC(Cn1cc(Br)cn1)C(=O)Nc1ccn(C)n1 (stereo unspecified) | 15.7
73 | CC(C)(C)n1cc(CNc2ccc(CNS(C)(=O)=O)cc2)cn1 | 74.4
74 | Cc1cccc(C(=O)N2CC(C(=O)NCC3CC3)C3(CCOCC3)C2)n1 (stereo unspecified) | 37.1
75 | O=C(CC1CCCC1)N1CCn2cc(Cn3cccn3)nc2C1 | 31.1
76 | O=C(C[C@@H]1COC[C@H]2CN(C3CCOCC3)C[C@@H]12)Nc1cnccn1 | 42.5
77 | c1ccc(O[C@@H]2CO[C@@]3(CCCN(CC4CCOCC4)C3)C2)nc1 | 32.2
78 | Cc1cc(-c2nn(C)c(Cl)c2CN2CCOC(C(=O)O)C2)no1 (stereo unspecified) | 17.6
79 | COC(=O)c1cccc(S(=O)(=O)NCc2cccnc2N(C)C)c1 | 13.3
80 | Cc1nc(C2CCCN2C(=O)COCc2ccccc2)no1 (stereo unspecified) | 7.27
81 | CSc1ccccc1C(=O)N1C[C@@H]2CC[C@H]1CN(C(=O)N(C)C)C2 | 21.2
82 | CCCc1cc(C(=O)N2CC(c3ccncc3)C2)ccn1 | 8.64
83 | CCc1ccc(C(=O)N2CCCC2c2nnc3n2CCCCC3)o1 (stereo unspecified) | 57.7
84 | CN1CCN(C(=O)Cc2cccc(F)c2)Cc2cccnc21 | -3.19
85 | COc1ccc(C(C)NC(=O)Cn2ccc(=O)n(C)c2=O)cc1OC (stereo unspecified) | 31.9
86 | CN(C)c1ccc(C(=O)N2CCCc3cc(OC(F)(F)F)ccc32)cn1 | 26.7
87 | CSCC[C@H](NC(=O)CCn1ccc2c(Br)cccc21)C(=O)O | -2.13
88 | CC(C)C(=O)NC1CCCN(C(=O)c2cc(Cl)ccc2O)C1 (stereo unspecified) | 18.2

Row | Structure (SMILES) | INHIBITION [%]
89 | Cc1csc(NC(=O)CN(C)CCOc2cccc(F)c2)n1 | 1.05
90 | O=C(c1ccc[nH]1)N1CCC2(CC1)CC(Oc1cccnc1)CO2 (stereo unspecified) | 22.5
91 | CNC(=O)CN(C)c1nc(-c2ccncc2)nc2c1CCN(C(C)=O)C2 | 31.8
92 | CC(OCC1CC1)C(=O)Nc1nccn1Cc1ccccc1 (stereo unspecified) | 44.7
93 | CCCS(=O)(=O)N1CCN(c2ccnc(N3CCCC3)n2)CC1 | 30.1
94 | Cc1cc(OCCC(=O)Nc2cccc(F)c2)nnc1C | -9.93
95 | Cc1cc(C(=O)NCCN2CCCC(C)C2)nn1C(C)(C)C (stereo unspecified) | -5.26
96 | O=c1ccc2c([nH]1)CCN(S(=O)(=O)c1ccc3c(c1)OCCO3)C2 | 26
97 | CCc1cnc2c(c1NCc1ccncc1)c(=O)n(C)c(=O)n2C | 2.3
98 | COC1COC2(CCN(C(=O)c3ccccc3F)CC2)C1 (stereo unspecified) | 62.9
99 | Cc1cccc(CN2CC[C@H]3[C@H]2CCN3Cc2cnn(C)c2)n1 | 51.6
100 | CN1[C@H](CO)C[C@H](CNCc2ccc(CO)o2)[C@@H]1c1ccccc1F | 28.7
101 | O=C(N[C@@H]1CC[C@@H](n2ccnc2)[C@@H]1O)c1cc2c(s1)CCC2 | 9.93
102 | CCc1cc(N2CCN(c3ccc(Cl)cn3)CC2)n2nccc2n1 | 81.2
103 | CCCc1ccc2oc(C(=O)N3CCN(CCOC)CC3)c(C)c2c1 | -13.1
104 | CS(=O)(=O)N1C[C@H]2CNC[C@@]2(C(=O)NCCCc2ccccc2)C1 | 73.5
105 | Cc1noc2ncc(C(=O)NCC3CCCO3)cc12 (stereo unspecified) | -17.45
106 | Cc1nc2c(c(N[C@H](C(N)=O)C(C)C)n1)Cc1ccccc1OC2 | -19.8

Source: ChEMBL document CHEMBL4513216, “Probing the Open Global Health Chemical Diversity Library for Multistage-Active Starting Points for Next-Generation Antimalarials” (ACS Infect Dis, 2020)
